Among the test systems are DU-145 prostate; K-562 leukemia; MALME-3M melanoma; MDA-MB-231 breast; RXF 393 renal; SF-268 CNS; SF-295 CNS; SF-539 CNS; UACC-257 melanoma; M14 melanoma; HCT-15 colon; HT29 colon; SNB-75 CNS; SNB-19 CNS; U251 CNS; PC-3 prostate; SK-MEL-5 melanoma; UACC-62 melanoma; LOX IMVI melanoma; SK-MEL-28 melanoma.
Experiment in all cases: NCI-60 one-dose screen, 48 h (100 = growth as untreated, 0 = no growth, -100 = all killed)
What all share (settings): 10 µM unless noted

Structures are written as SMILES. This is part of a sample that, as a whole, favours compounds with a hit. Of some 83,000 tested, about 20% had one in any assay.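 Single-concentration screen, 48 h exposure, 96-well plates. Endpoint: percent growth. Below 10 = active.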 A number with no mark means an inactive call. Active and inactive are the calls of the source.

Turning to `CSc1nnc(-c2cc3c([nH]c4ccccc43)c(-c3cccc(O)c3)n2)n1-c1ccccc1`, the growth in the experiment on DU-145 prostate was 33.9%; in the experiment with K-562 leukemia it was 15.8%; in the experiment on MALME-3M melanoma, 22.1%; in the experiment with MDA-MB-231 breast, 34.6%; with RXF 393 renal, 9.95% (active); in the experiment with SF-268 CNS it was 39.5%. The growth was 24.8% with SF-295 CNS; -7.08% (active) in the experiment with SF-539 CNS; 59.9% with UACC-257 melanoma; 14.5% in the experiment with M14 melanoma; 26.7% in the experiment on HCT-15 colon; 41.3% in the experiment with HT29 colon. Besides, the growth with SNB-75 CNS is 5.14% (active); in the experiment on SNB-19 CNS, 38.6%; with U251 CNS it was 32.3%; in the experiment with PC-3 prostate, 29.9%; in the experiment on SK-MEL-5 melanoma, 19.9%; in the experiment with UACC-62 melanoma, 42.3%. Also, the growth was 33.1% in the experiment with LOX IMVI melanoma and 36.2% with SK-MEL-28 melanoma.

`CCOC(=O)c1cc2c(n1Cc1cc(OC)c(OC)c(OC)c1)-c1nc(N)sc1CCC2`: the growth in the experiment with DU-145 prostate was 79.1%; in the experiment with K-562 leukemia, 24.6%; with MALME-3M melanoma it was 69.5%; with MDA-MB-231 breast, 51.6%; with RXF 393 renal it was 54.9%; in the experiment on SF-268 CNS, 70.5%. For the same compound, the growth is 26% in the experiment on SF-295 CNS; 62.5% in the experiment with SF-539 CNS; 43.9% in the experiment with UACC-257 melanoma; 25.6% in the experiment with M14 melanoma; 35.9% with HCT-15 colon; 19.3% in the experiment with HT29 colon. Moreover, the growth with SNB-75 CNS is 60.3%; in the experiment on SNB-19 CNS it was 61.3%; with U251 CNS it was 38.9%; in the experiment on PC-3 prostate, 26.3%; in the experiment with SK-MEL-5 melanoma it was 19.6%; with UACC-62 melanoma, 35.5%. The growth with LOX IMVI melanoma was 48.5%; in the experiment on SK-MEL-28 melanoma, 69.4%.

Consider `O=C1/C(=C/c2cn(-c3ccccc3)nc2-c2ccccc2)SC(=S)N1C1CCCCC1`, for which the growth in the experiment on DU-145 prostate was 106%; in the experiment on K-562 leukemia it was 101%; with MALME-3M melanoma, 92.3%; with MDA-MB-231 breast, 89.8%; in the experiment with RXF 393 renal, 106%; in the experiment with SF-268 CNS, 102%. In addition, the growth with SF-295 CNS is 104%; in the experiment with SF-539 CNS, 99.4%; with UACC-257 melanoma it was 102%; with M14 melanoma, 99.1%; in the experiment with HCT-15 colon, 109%; in the experiment with HT29 colon, 111%. Besides, the growth in the experiment with SNB-75 CNS was 99.2%; in the experiment with SNB-19 CNS, 96.9%; with U251 CNS, 107%; in the experiment with PC-3 prostate it was 96.3%; in the experiment on SK-MEL-5 melanoma, 100%; with UACC-62 melanoma it was 92.6%. In addition, the growth in the experiment on LOX IMVI melanoma was 91%; in the experiment on SK-MEL-28 melanoma, 101%.

`O=C(CN1C(=O)S/C(=C\c2ccccc2)C1=O)Nc1ncc(Cc2ccccc2Cl)s1`: the growth was 87% in the experiment with DU-145 prostate; 97.3% in the experiment with K-562 leukemia; 104% with MALME-3M melanoma; 101% in the experiment on MDA-MB-231 breast; 125% in the experiment on RXF 393 renal; 87.9% with SF-268 CNS. Besides, the growth is 100% with SF-295 CNS; 94.8% with SF-539 CNS; 96.9% with UACC-257 melanoma; 102% with M14 melanoma; 92.3% with HCT-15 colon; 109% with HT29 colon. Moreover, the growth was 81.9% in the experiment with SNB-75 CNS; 101% in the experiment on SNB-19 CNS; 95% with U251 CNS; 79% in the experiment with PC-3 prostate; 98.2% with SK-MEL-5 melanoma; 85.6% in the experiment on UACC-62 melanoma. The growth is 87.9% in the experiment with LOX IMVI melanoma and 119% in the experiment with SK-MEL-28 melanoma.

As to `N=C(N)c1ccc(-c2ccc(-c3ccc(Cl)cc3Cl)s2)cc1`, the growth with DU-145 prostate was -24.7% (active); in the experiment on K-562 leukemia it was -7.11% (active); in the experiment on MALME-3M melanoma, 73.9%; in the experiment on MDA-MB-231 breast, -38% (active); in the experiment with RXF 393 renal, 87.3%; in the experiment on SF-268 CNS it was 42.4%. Besides, the growth in the experiment on SF-295 CNS is -30.6% (active); in the experiment with SF-539 CNS, -28.9% (active); in the experiment with UACC-257 melanoma, 88%; in the experiment on M14 melanoma, 41.5%; with HCT-15 colon, -70.6% (active); in the experiment with HT29 colon, 3.85% (active). Further, the growth was 88.5% with SNB-75 CNS; 10.9% in the experiment on SNB-19 CNS; -45.4% (active) in the experiment on U251 CNS; 0.127% (active) with PC-3 prostate; 89.3% in the experiment on SK-MEL-5 melanoma; 74.8% with UACC-62 melanoma. The results for the growth with LOX IMVI melanoma and in the experiment on SK-MEL-28 melanoma were -89.3% (active) and 105%, respectively.

Consider `C#CCOC(=O)/C=C/c1cn(-c2ccccc2)nc1-c1ccc(OC)cc1`, for which the growth in the experiment with DU-145 prostate is 95.1%; in the experiment on K-562 leukemia, 16.8%; with MALME-3M melanoma it was 107%; in the experiment on MDA-MB-231 breast, 57.1%; in the experiment with RXF 393 renal it was 73.7%; in the experiment with SF-268 CNS, 87.9%. Further, the growth in the experiment with SF-295 CNS is 94.1%; in the experiment on SF-539 CNS, 89.4%; in the experiment with UACC-257 melanoma, 87.5%; in the experiment on M14 melanoma, 98.8%; with HCT-15 colon it was 94.1%; with HT29 colon it was 83.2%. Moreover, the growth with SNB-75 CNS was 66.6%; in the experiment on SNB-19 CNS, 99.5%; in the experiment on U251 CNS it was 83.1%; in the experiment on PC-3 prostate, 83.4%; in the experiment on SK-MEL-5 melanoma it was 92%; in the experiment with UACC-62 melanoma it was 85.4%. Further, the growth in the experiment with LOX IMVI melanoma was 83.6%; in the experiment with SK-MEL-28 melanoma it was 115%.

With `C1CCC([PH+](C2CCCCC2)C2CCCCC2[PH+](C2CCCCC2)C2CCCCC2)CC1.[Au].[CH-]1CCCCC1C1CCCC[N-]1` (stereo not given), the growth is -52.8% (active) with DU-145 prostate; -0.185% (active) in the experiment on K-562 leukemia; -44.3% (active) in the experiment on MALME-3M melanoma; -27.6% (active) with MDA-MB-231 breast; -92.4% (active) with RXF 393 renal; -55% (active) with SF-268 CNS. Besides, the growth is -42.9% (active) in the experiment with SF-295 CNS; -90.4% (active) in the experiment with SF-539 CNS; -53.8% (active) in the experiment with UACC-257 melanoma; -41.3% (active) with M14 melanoma; -26.2% (active) with HCT-15 colon; 2.8% (active) in the experiment on HT29 colon. Moreover, the growth in the experiment with SNB-75 CNS was -31.8% (active); with SNB-19 CNS it was -96.6% (active); in the experiment with U251 CNS, -84.3% (active); with PC-3 prostate it was -16.7% (active); in the experiment with SK-MEL-5 melanoma, -98% (active); in the experiment with UACC-62 melanoma it was -79.7% (active). The growth is -96.5% (active) in the experiment on LOX IMVI melanoma and -83.2% (active) with SK-MEL-28 melanoma.

Source of the values: PubChem BioAssay (NCI).
